Hit rate of the full screen: of about 53,000 sequences, about 3,700 (7%) were called active. The full list was thinned out, with actives kept by preference. A number with no mark means an inactive call.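 The calls were made as follows: active = gene knockdowns whose robust z-score for IL-1 alpha signal is at least 2 or at most -2, so actives lie on both sides; inactive = the rest.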

This note sets out measurements from PubChem BioAssay AID1508600 (Functional Genomics Laboratory (NCATS/FGL), 2020).

This assay can be described thus: Components of the Cytosolic LPS Sensing Pathway: Gene Identification via Genome-wide siRNA Screen.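 Also: robust z of the log signal after scaling to non-targeting control siRNA wells of the plate.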 As to conditions: RAW264.7 macrophages, IL-1a HTRF, actives lie on both sides, screened at 100 nM (by protocol), cells primed 5 h with Pam3CSK4 first. Summed up:
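IL-1a HTRF of supernatants after 24 hour LipidA transfection of Pam3CSK4-primed (5 hours) RAW264.7 cells, 48h post-siRNA transfection (100 nM). Scores: percent of plate negative-control median, then log-based robust z-score.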
On the technique in general: In TR-FRET formats the signal depends on donor and acceptor labels being close together.
With GGUGAUCACUCUCUCUGAATT against Olfr187, the z-score is -0.975.

For GCAUAGUGACCAUGGAUAATT against Olfr807, the z-score was 0.95.

Take CCACAGUAUCAUGUAACUATT against Il1a: the z-score was -2.23 (active).

Consider GCUUAUAACAGUUGAUGAGTT against Ndufs4, for which the z-score is -0.54.

As for GGUAAACAUGUCUAUGACUTT against Fpr-rs7, the z-score is -2.09 (active).

Consider GGAUAAUGAGCUGAACAUATT against Nek7, for which the z-score is -0.0844.

With GGAAAAUCACUUCAUUCACTT against Ltk, the z-score is 0.893.

GGAACCAACCAGGAGAAAUTT against Ms4a4d: the z-score was -2.58 (active).

On to GGUCACUUCCUUAAUUUUATT against Disc1, for which the z-score was -1.62.

Take GGGUUCAACACAGCCAAUGTT against Fam151a: the z-score is 0.987.

Regarding GGGAAUUUUUGUGGGUGAATT against Bbs2, the z-score is -0.541.

GAAAUUAGAACAACUUUGGTT against 3830403N18Rik: the z-score was 0.442.

As to GGAUAUGCAGUGGAACUAUTT against Heph, the z-score was -2.13 (active).

For GGGUCUCCAAUCCCUCAGUTT against Kir3dl2, the z-score was 0.489.

As for GGCAUUUAAAACUCAUUGUTT against G6pdx, the z-score is -1.47.

With CGAGCCCAUGUCAGAUCAGTT against Minar1, the z-score is -2.33 (active).

In the case of AAAAAUGUCGGAUUCCCAATT against Adgrf3, the z-score is -0.121.

Turning to GGUCAAGUCACUGGUGACGTT against Fabp3, the z-score was -1.73.

For the sequence GAUUCUUGUCGCUCAUAGCTT against Vmn1r52, the z-score was -0.535.

Consider GCCAGUCAGAUGUACAGUCTT against Pbx1, for which the z-score was 3.28 (active).

Consider CCGAUCACUCAUGGUUGACTT against Sra1, for which the z-score is 0.565.

CCUAAUGUUUAGAUCCAUATT against Gcm2: the z-score is 0.11.

With GCCAUGAUGCAUUAUGUAUTT against Haglr, the z-score was -0.331.

For GCAUCCACCUCAACGAUAUTT against Dlg3, the z-score was -1.33.

As for GGACAUUGACCUGUUCGGCTT against Eef1d, the z-score is 0.952.

For CGACCAGAUGAACUGGUGUTT against Smg9, the z-score is 0.929.

Consider CCAAGUUAGUGGAUGAAUGTT against Ugt2b35, for which the z-score was -0.555.

Regarding GGAAAUGACCUACGAAGAATT against Pfkfb4, the z-score was -1.26.

GGUGAUGGAGAAGAGAAGATT against Fam107b: the z-score is 2.88 (active).

On to “GGGAGUGAGUUCUGGAGUGTT against Capn2”, for which the z-score was 0.815.

Turning to GGAAGGUGUCUGUAAUAUATT against Slamf9, the z-score is -0.0451.

As to GCUAGCACUAAGUGAACCUTT against Ppp1r21, the z-score is 1.25.

For CUACGAGCCACUUCUGAGATT against Krt87, the z-score was -0.431.

On to GCUGCACGUGAUCAUGGAUTT against Accs, for which the z-score is 0.852.

In the case of “GGACUUCACAAGACUUCAATT against Nfam1”, the z-score was 2.06 (active).

For the sequence GGAAGAGGAACAGUUAGCCTT against Zfp553, the z-score is -0.24.

In the case of GCUGUGGACGGACUCUAUATT against Dhodh, the z-score is 0.00503.

On to GCAUAGCUAACUCAGCAUATT against Map2k2, for which the z-score is 1.09.

GGUUGAUGGGAAAACAAUATT against Rab11a: the z-score is -0.6.

In the case of CCUGCAAUCAAAACAUCAATT against Vmn1r10, the z-score is 1.13.

With “GGCUCUCAUCCAUCUCCUUTT against Olfr715”, the z-score was -1.79.

Regarding CCCUCCUAUUAGCGCAUUUTT against Osbpl2, the z-score was -0.239.

Turning to CGUGGUUCCUCUUUGGUGUTT against Kcnj10, the z-score is -0.217.

With GGACACUUCCAUGUGCUACTT against Cep19, the z-score was 2.14 (active).

Turning to GGUGUGUAAUGUGCGUGAGTT against Ephb3, the z-score is 1.11.

GGCCUGCCGGAGAUAAAGATT against Tex43: the z-score was -0.759.

On to GGUCAUGGAAGAAGCAAAGTT against Sltm, for which the z-score is 2.08 (active).

As to CCUUGUCCCUUUACCUCAATT against Plk5, the z-score was -1.39.

Regarding GGAAGUAUUGACGAGUGGGTT against Orai3, the z-score is 0.0813.

On to GGACAAAGGCUGUAUUUUCTT against Tgm3, for which the z-score is -1.07.

As for GGUCAGAUUAUGCUUUAGATT against Mrgpre, the z-score was -0.783.

As to GGCCCUUCAUGAAGAGCAATT against Carf, the z-score was 2.07 (active).

With GGCAACCAGUCUCAUCAAUTT against Scgb1b27, the z-score was -0.927.

As for GGGCUCCUUCCUUGAAAAGTT against Dclre1c, the z-score was 0.365.

With CCUGAAUUCAGUCUGUUUUTT against Depdc1b, the z-score was -0.931.

Take CGAAUUCAUACCAGUGUGCTT against Ndufa10: the z-score was 2.84 (active).

Take GGUGUAUACUGUGAAAUCATT against Notch1: the z-score is -0.319.

As to GGGACAAAGAGAUACACAUTT against 9530056K15Rik, the z-score is 1.11.

Regarding GGAUAACUAUAUUCCAGUGTT against Rhobtb3, the z-score was 0.885.

Take GGAUUAUUUUAAGUGGAGATT against Dna2: the z-score was -0.103.

With CCACUCUAAUGAUGUUUUUTT against Slc46a3, the z-score was 0.411.

On to GGAGCUCUCAUCCUACUAUTT against Eif4ebp3, for which the z-score was -0.0855.

In the case of GACCUGUUUUGUCUUUUGCTT against Ms4a4c, the z-score is 1.34.

As to CCUCGGUCAGAUUCCUGAUTT against Phpt1, the z-score was 0.101.

As for GGACUCCUUCCACCACAAUTT against Aifm2, the z-score was -0.2.

With CGAAGGGAAGCAAAAUACATT against Bend5, the z-score is 2.11 (active).

Take GCCUCCAGUAUCAUAAUUGTT against Antxr2: the z-score is 1.26.

Consider GGCCAUACACCUGUGACAUTT against Osr2, for which the z-score is 1.37.

For GGCCUAGCAAGGGAUUUUATT against Cep85, the z-score was -2.02 (active).

As for GCAAAUUUACCUCGGUUUUTT against Olfr46, the z-score was 0.388.

In the case of GCUCUUGACACUAGAGAUUTT against Ap1s3, the z-score is 0.0373.

In the case of GGCAGCAGUUAAUUUACUUTT against Mmp21, the z-score is -1.71.

As for GGAUAGUUUGGUAAUGAAATT against Cds1, the z-score was -0.748.

As for GGAAGUCUAUGGUUUUUAGTT against Csnk2b, the z-score was 2.97 (active).

Turning to GGACUGUUGCAUGACUCUCTT against Evc, the z-score is 1.08.

Take GGCGGAACACAUGACUAGGTT against Ilf3: the z-score is 0.189.

As to GGCCAACUCACCUUUCUAGTT against D630023F18Rik, the z-score was 1.84.

With GCUGCACCAUCAAUUCCCATT against Vpreb3, the z-score was -1.63.

GCCGAUUGUCCUAUCUCCATT against Spg7: the z-score is 1.63.

With GGAACUAGCCUUCACUGACTT against Rabggta, the z-score is 0.931.

For CCAAGAGCUGAAACAAGAATT against Ankrd12, the z-score was -2.01 (active).

In the case of CCACUGGUUCACCUAUAAUTT against Psma5, the z-score was 0.092.

On to GCUCAACCUAACUUUGUGGTT against Ccdc3, for which the z-score was 0.421.

Take CCAUAGAGUGGAUAGUCAUTT against Rsl1: the z-score is 0.385.

In the case of GCCGCACGUUUUUGAGUUGTT against Islr2, the z-score is -0.554.

For the sequence GCAAGAUGGUAUCAGCAGATT against Sde2, the z-score was -2.1 (active).

GGAAGAACCACCACAAACUTT against Cstdc2: the z-score is -0.0281.

In the case of GGUGGAAUUAUGCAUGCUATT against Olfr1094, the z-score is 1.45.

As for GUACGUCAAGAGCCUGCGUTT against Fam110a, the z-score was -2.65 (active).

CCUGCUAAUGUUUGUAAGUTT against Sowahc: the z-score is 1.37.

As for CCAAUGUUACGAGAAACUUTT against Smug1, the z-score was 1.02.

Regarding GGACUUCAUGGGUCGCUUUTT against Gstm2, the z-score was -0.185.

On to GGUGGUCACCAAGAAGUUUTT against Prps2, for which the z-score is 2.52 (active).

For CGGUCAAGGACAGGAAGUGTT against Eif4b, the z-score is 0.518.

As for GCAAGUAGAAACCCUUAAUTT against Scara5, the z-score is -0.0354.

With CGGGCAUGAUGAAUCGAUGTT against Ldhd, the z-score was 1.83.

On to GGGUUUCCUUAUGAGAAAGTT against Mien1, for which the z-score is -0.606.

In the case of GCGGCGAUACUUCUACUUGTT against Grk2, the z-score was -0.584.

On to GGCAGAAAUCCAUCAGAGATT against Rtkn2, for which the z-score was -0.349.

Regarding GGCUAAAACACUUAUCAAUTT against Poteg, the z-score was -2.32 (active).

Consider GGACUGUCAGUACUGUCAATT against Agr3, for which the z-score is 0.445.

For the sequence GGUCUCCUCCAAGAUGAUGTT against Mettl3, the z-score is -1.01.

As to CGAUCUAGUCCGCCAUUACTT against Lck, the z-score is -1.3.

Take GGUUUUACCGAUGAUGCAUTT against Pcdhb20: the z-score is -0.624.

For GGAACAUCAUCCACUGGAATT against Crhr1, the z-score is 6 (active).

Take GGAAUUCCUUACCUUCUUATT against Cyp2c65: the z-score was -0.269.

Consider GUAUGCUAGCAUGAUCAACTT against Ndufa3, for which the z-score was 1.05.

For the sequence GCGAGAUGGAAGGAUCUUGTT against Anapc13, the z-score was 5.28 (active).
